Data on 16 compounds can be found in PubChem BioAssay (NCATS).

Assay [1] has as its target N-terminal Xaa-Pro-Lys N-methyltransferase 1 (Homo sapiens) (UniProt Q9BV86). Kind of assay: qHTS Assay for Inhibitors of N-terminal methyltransferase 1 (NTMT1): LOPAC validation of the NTMT1 SAHH-coupled ThioGlo3 Assay (AID 1347143).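 Also: SAH from peptide methylation measured as thiol fluorescence via SAHH coupling and ThioGlo3; nearly all actives have a fitted effect of over 70% in size.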 Also: potency is read from the fitted curve at half-maximal effect. Put shortly:
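Recombinant human NTMT1 (125nM) was pre-incubated 1 min at room temperature with compounds over a concentration range, then a mix of 100uM SAM, 10uM SAHH and 15uM ThioGlo3 (concentrations in added reagent) was added. ThioGlo3 fluorescence (ex 340/em 450nm) after 30 min was normalized to the initial reading.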
(qHTS replaces the single test concentration by a dilution series.)

Assay [2] concerns Zika virus NS2B-NS3 protease (unlinked complex). Kind of assay: Primary screen GU Rhodamine qHTS for Zika virus inhibitors: Unlinked NS2B-NS3 protease assay (AID 1347159). Also: nearly all actives have a fitted effect of over 60% in size. The gist of the method:
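Compounds, tested up to 114 microM, were incubated for 15 minutes with 25 nM unlinked NS2B-NS3 protease at pH 8.0. Cleavage of 1.5 microM Rhodamine110 substrate was then followed by fluorescence for 15 minutes.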

The subject of assay [3] is Zika virus NS2B-NS3 protease (linked construct). Kind of assay: Primary screen NINDS Rhodamine qHTS for Zika virus inhibitors (AID 1347160). Also: nearly all actives have a fitted effect of over 55% in size. The settings on record: outcome: dose series up to 57.1 µM unless noted. Put shortly:
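Percent inhibition, normalized to uninhibited and enzyme-free controls, is fitted to a 4-parameter Hill equation. Fluorescence change comes from a 15-min cleavage of 1.5 microM bis-peptide Rhodamine110 substrate by 25 nM linked NS2B-NS3 at room temperature.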

Assay [4] is described as follows: qHTS to identify inhibitors of the type 1 interferon - major histocompatibility complex class I in skeletal muscle: primary screen against the NCATS LOPAC collection (AID 1347405).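 Also: lytic HiBiT luminescence reporting HLA-B protein level.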 The gist of the method: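 Luminescence from HiBiT fused to endogenous HLA-B in CRISPR-engineered human myoblasts served as the read-out. Cells received 4.0 ng/ml IFN-beta plus compound (seven concentrations, 1:4.3 steps, highest 46 uM final) for 24 hrs before lytic detection.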

For assay [5], the system named is Zika virus NS2B-NS3 protease. Kind of assay: Primary screen GU AMC qHTS for Zika virus inhibitors (AID 1347154). Also: nearly all actives have a fitted effect of over 70% in size. Also: potency is read from the fitted curve at half-maximal effect. The gist of the method:
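Unlinked Zika NS2B hydrophilic domain–NS3 protease complex at 25 nM in 10 mM Tris-HCl pH 8.0, 0.01% Tween 20, with an AMC peptide substrate. Fluorescence change (340/450 nm) over 15 min at room temperature, normalized to controls, fitted to 4-parameter Hill.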

The target in a further assay is Furin (Homo sapiens) (UniProt P09958). Description: Furin counterscreen qHTS for Zika virus inhibitors (AID 1347149). Also: potency is read from the fitted curve at half-maximal effect; nearly all actives have a fitted effect of over 70% in size. The gist of the method:
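Fluorogenic cleavage of BOC-RVRR-AMC (2 microM final, Km ~15 µM) was monitored (ex 340, em 450 nm) at 37C after 15 min RT preincubation of 5 nM furin with compounds in HEPES pH 7.0 buffer with CaCl2 and Triton X-100. Percent inhibition was fitted to a 4-parameter Hill curve.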
(A counterscreen serves to expose hits that act by an unwanted route or on another target.)

Assay [6] relates to Zika virus NS2B-NS3 protease (linked construct). Kind of assay: Confirmatory screen NINDS AMC qHTS for Zika virus inhibitors (AID 1347152). Also: potency is read from the fitted curve at half-maximal effect; nearly all actives have a fitted effect of over 70% in size. Put shortly:
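Linked NS2B-NS3 1 nM, Tris pH 8.0/0.01% Tween 20; cpd 15 min RT dark; + Nle-KRR-AMC 10 µM (Km 18.3 µM); read 0 and 15 min, 340/450 nm; %inh vs controls, 4-param Hill.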

Assay [7] concerns Zika virus NS2B-NS3 protease (unlinked complex). Description: Confirmatory screen GU AMC qHTS for Zika virus inhibitors (AID 1347153). The gist of the method:
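Unlinked enzyme 25 nM, Tris pH 8.0/0.01% Tween 20; cpd 15 min RT, dark; + AMC substrate 10 µM (Km 18.3 µM); 340/450 nm read at t0 and 15 min; % inhibition → 4-param fit.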

Assay [8] in a line: Confirmatory screen NINDS Rhodamine qHTS for Zika virus inhibitors (AID 1347161). Also: potency is read from the fitted curve at half-maximal effect; nearly all actives have a fitted effect of over 60% in size. Put shortly:
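Purified NS2B-NS3 protease with the NS2B hydrophilic domain joined by a flexible linker (25 nM) in 10 mM Tris-HCl pH 8.0, 0.01% Tween 20, preincubated 15 min at RT with compound; Rhodamine110 peptide substrate 1.5 µM; fluorescence change over 15 min; 4-parameter Hill fit.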

The test system of assay [9] is Zika virus NS2B-NS3 protease (linked). Description: 384 well plate NINDS AMC confirmatory qHTS for Zika virus inhibitors (AID 1347163). Also: nearly all actives have a fitted effect of over 50% in size. Also: potency is read from the fitted curve at half-maximal effect. The gist of the method:
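Linked NS2B-NS3 protease (final 5 nM, 30 nM or 60 nM) was preincubated with compounds (final up to 1 mM) for ~15 minutes. Ac-VKTGKR-AMC substrate (final 30 microM) then reacted for 25 minutes at room temperature in the dark. Fluorescence (ex 355/em 460 nm) was normalized to no-enzyme and no-inhibitor controls.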

Assay [10] concerns Zika virus NS2B-NS3 protease (linked construct). Kind of assay: 384 well plate NINDS Rhodamine confirmatory qHTS for Zika virus inhibitors (AID 1347164). Also: potency is read from the fitted curve at half-maximal effect; nearly all actives have a fitted effect of over 65% in size. The settings on record: rhodamine-110 peptide substrate fluorescence. Put shortly: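 Fluorescence read at ex 485 nm/em 538 nm, 25 min after adding 10 microM Ac-LKRR-Rd substrate at room temperature in the dark; signal normalized to no-enzyme and no-inhibitor controls. Enzyme final 5, 30 or 60 nM; compounds, ~15 min preincubation.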

Assay [11] is described as follows: Vero cells viability qHTS for Zika virus inhibitors (AID 1347167). Put shortly: (§1)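 Cells seeded at 2.5 x 10^5 cells/mL in DMEM with 4% FBS and attached overnight at 37 degrees C, then exposed to compound for 24 to 48 hours. Viability read as ATP content by CellTiter Glo luminescence.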
Assay [12] in a line: HepG2 cells viability qHTS for Zika virus inhibitors (AID 1347168). Put shortly: as §1
Assay [13] is described as follows: qHTS to identify inhibitors of the type 1 interferon - major histocompatibility complex class I in skeletal muscle: primary screen against the NCATS Pharmaceutical Collection (AID 1347407).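 Also: luminescence of HiBiT knocked into endogenous HLA-B as interferon-induced MHC class I level.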 Put shortly: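 HLA-B HiBiT myoblasts, dexamethasone-free growth medium + 4 ng/ml IFN-b; compounds pinned 1 h after seeding, […] from 46 uM; 24 h, 37 C, 5% CO2; lytic HiBiT detection, 10 min RT, luminescence.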

Assay [14] in a line: Tertiary RLuc qRT-PCR qHTS assay for Zika virus inhibitors (AID 1347169). Also: top concentration of the series differs between compounds; nearly all actives have a fitted effect of over 55% in size. Put shortly: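 Luminescence read-out: live-cell Renilla luciferase substrate applied to infected Vero cells, signal measured after 1-1.5 hrs. Cells had received compound before ZIKV-RLuc (Cambodian strain, MOI 1-2) infection and were incubated 48-72 hrs at 37 degrees C.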
Assay [15] has as its system Zika virus NS2B-NS3 protease (unlinked). Kind of assay: Optimization of GU AMC qHTS for Zika virus inhibitors: Unlinked NS2B-NS3 protease assay (AID 1347151). Also: series mostly up to about 52 µM; nearly all actives have a fitted effect of over 80% in size. Put shortly:
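Fluorescence read-out (340 nm ex / 450 nm em) of AMC peptide cleavage, taken immediately and after 15 min at room temperature (~20% conversion). Enzyme was the unlinked NS2B–NS3 complex at 25 nM in Tris pH 8.0 buffer.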

The target of assay [16] is Lysine-specific demethylase 5B (Homo sapiens) (UniProt Q9UGL1). Kind of assay: Optimization screen for KDM5B Histone Demethylases FDH coupled qHTS against the LOPAC library (AID 1347166). The gist of the method:
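KDM5BDeltaAP (200nM final) preincubated 10 min with compound, then 12.5uM H3K4Me3, 25uM a-ketoglutarate, ascorbate, Fe(II), NAD+ and FDH added; 50mM HEPES pH 7.5, 0.01% Tween-20. NADH fluorescence (340/450 nm) change over 30 min, room temperature.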

A short description of assay [17]: ZIKV-mCherry secondary qHTS for Zika virus inhibitors (AID 1347158). Also: top concentration of the series differs between compounds. The gist of the method:
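Vero, 5,000 cells/well, o/n 37 °C; cpd pin-transferred in DMSO; ZIKV-mCherry MOI 1, 48-72 h 37 °C; 32% PFA stock fix, Hoechst; imaged 10x DAPI/mCherry; mCherry+ threshold 450 RFU; % infection.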

Molecules are shown by their SMILES. Inconclusive results are not listed. A number with no mark means an inactive call. Activity calls are given as the source filed them. Calls follow the shape of the dose curve; as a rule, active = well fitted curve in the direction sought with a large enough effect; inconclusive = small, poorly fitted or top-dose-only effect, or another doubt; inactive = no such curve, though single readings can be large; an effect the other way counts as inactive or inconclusive.

Furin (Homo sapiens), sequence (P09958 whole entry, looked up): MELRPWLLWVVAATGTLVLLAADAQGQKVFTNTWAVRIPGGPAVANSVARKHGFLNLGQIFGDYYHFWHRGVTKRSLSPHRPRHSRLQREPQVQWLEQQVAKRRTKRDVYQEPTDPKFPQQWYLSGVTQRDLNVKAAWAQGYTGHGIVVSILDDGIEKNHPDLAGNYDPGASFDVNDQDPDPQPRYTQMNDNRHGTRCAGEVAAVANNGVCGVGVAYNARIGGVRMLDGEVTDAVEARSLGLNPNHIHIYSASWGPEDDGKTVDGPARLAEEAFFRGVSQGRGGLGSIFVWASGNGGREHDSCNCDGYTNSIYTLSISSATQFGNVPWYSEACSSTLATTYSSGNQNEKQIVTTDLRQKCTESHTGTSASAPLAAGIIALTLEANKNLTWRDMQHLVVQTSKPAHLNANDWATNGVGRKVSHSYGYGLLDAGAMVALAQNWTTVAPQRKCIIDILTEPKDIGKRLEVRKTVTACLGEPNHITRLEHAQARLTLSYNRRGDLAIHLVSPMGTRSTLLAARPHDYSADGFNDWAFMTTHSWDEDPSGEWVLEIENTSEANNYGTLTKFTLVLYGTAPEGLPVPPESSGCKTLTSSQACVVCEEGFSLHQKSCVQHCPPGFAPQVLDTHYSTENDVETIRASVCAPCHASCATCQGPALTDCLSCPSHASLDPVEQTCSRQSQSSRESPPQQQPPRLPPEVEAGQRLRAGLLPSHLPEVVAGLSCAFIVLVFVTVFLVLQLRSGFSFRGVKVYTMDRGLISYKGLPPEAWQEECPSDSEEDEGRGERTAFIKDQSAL
N-terminal Xaa-Pro-Lys N-methyltransferase 1 (Homo sapiens), sequence (Q9BV86 whole entry, looked up): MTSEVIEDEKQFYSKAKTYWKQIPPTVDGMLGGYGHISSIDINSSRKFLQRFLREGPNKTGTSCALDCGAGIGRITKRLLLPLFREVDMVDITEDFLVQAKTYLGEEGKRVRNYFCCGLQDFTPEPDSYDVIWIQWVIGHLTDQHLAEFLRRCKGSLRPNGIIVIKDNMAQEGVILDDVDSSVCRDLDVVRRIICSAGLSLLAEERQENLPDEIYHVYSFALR
Lysine-specific demethylase 5B (Homo sapiens), sequence (Q9UGL1 whole entry, looked up): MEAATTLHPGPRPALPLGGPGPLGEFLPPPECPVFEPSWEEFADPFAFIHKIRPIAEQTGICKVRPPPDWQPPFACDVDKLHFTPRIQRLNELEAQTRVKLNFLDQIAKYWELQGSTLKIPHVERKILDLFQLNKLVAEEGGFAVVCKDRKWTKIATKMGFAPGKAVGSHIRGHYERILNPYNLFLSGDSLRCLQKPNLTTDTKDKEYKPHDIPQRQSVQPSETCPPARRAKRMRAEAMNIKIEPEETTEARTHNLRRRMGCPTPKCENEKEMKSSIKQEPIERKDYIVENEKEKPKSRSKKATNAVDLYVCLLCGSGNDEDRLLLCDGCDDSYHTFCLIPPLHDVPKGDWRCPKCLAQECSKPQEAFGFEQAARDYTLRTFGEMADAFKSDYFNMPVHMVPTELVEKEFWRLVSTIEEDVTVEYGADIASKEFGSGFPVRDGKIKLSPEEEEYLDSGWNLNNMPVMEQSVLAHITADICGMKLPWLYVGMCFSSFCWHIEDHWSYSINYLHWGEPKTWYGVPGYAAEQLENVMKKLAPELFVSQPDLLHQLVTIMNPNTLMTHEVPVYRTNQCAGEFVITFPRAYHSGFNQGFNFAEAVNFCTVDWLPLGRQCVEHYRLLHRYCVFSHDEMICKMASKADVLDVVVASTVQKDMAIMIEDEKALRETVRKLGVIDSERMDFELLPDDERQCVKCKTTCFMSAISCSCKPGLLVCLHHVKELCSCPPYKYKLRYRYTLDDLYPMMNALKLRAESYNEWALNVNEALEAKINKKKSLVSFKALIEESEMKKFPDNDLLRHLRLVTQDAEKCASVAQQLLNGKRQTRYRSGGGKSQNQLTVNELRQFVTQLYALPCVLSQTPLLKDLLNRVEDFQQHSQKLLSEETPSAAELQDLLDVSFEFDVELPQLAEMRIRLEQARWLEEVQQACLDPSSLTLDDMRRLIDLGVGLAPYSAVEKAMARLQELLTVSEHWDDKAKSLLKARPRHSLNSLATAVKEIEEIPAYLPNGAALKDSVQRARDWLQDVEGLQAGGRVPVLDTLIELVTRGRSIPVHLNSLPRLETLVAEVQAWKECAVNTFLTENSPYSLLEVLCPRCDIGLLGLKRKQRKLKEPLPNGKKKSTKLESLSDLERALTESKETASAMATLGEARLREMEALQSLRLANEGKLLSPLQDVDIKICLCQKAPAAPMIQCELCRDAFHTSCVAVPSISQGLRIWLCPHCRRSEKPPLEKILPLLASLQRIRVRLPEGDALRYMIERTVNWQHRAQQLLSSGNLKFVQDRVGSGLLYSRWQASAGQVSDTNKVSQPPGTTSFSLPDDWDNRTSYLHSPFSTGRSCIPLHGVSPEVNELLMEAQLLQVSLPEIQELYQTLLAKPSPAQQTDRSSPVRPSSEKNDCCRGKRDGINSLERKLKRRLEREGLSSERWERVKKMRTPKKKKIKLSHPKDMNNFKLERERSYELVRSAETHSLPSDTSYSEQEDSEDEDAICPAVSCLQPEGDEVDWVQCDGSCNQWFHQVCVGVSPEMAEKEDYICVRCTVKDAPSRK

For the compound `Brc1ccc([C@H]2CN3CCSC3=N2)cc1`, the Potency in [1] was 79.4 µM (active). Moreover, the Potency result in [2] and in [4] was “inactive” throughout. Further, in assay [3], the result was inactive.

On to `CCCCCC1Nc2cc(C(F)(F)F)c(S(N)(=O)=O)cc2S(=O)(=O)N1` (configuration not stated), for which the Potency entry in assay [5] is “inactive”.

For the compound `CCC1=C[C@@H]2CN(C1)Cc1c([nH]c3ccccc13)[C@@](C(=O)OC)(c1cc3c(cc1OC)N(C)[C@H]1[C@@](O)(C(=O)OC)[C@H](OC(C)=O)[C@]4(CC)C=CCN5CC[C@]31[C@@H]54)C2`, the Potency result in assay [5] is “inactive”.

With `O=C(Nc1ccc(S(=O)(=O)N2CCOCC2)cc1)c1cc(Cl)ccc1NS(=O)(=O)c1ccc(Cl)s1`, the Potency in the assay with Furin (Homo sapiens) was 21.5 µM (active); in [6], 17.1 µM (active); in [7], 17.1 µM (active); in assay [5], 14.4 µM (active); in assay [8], 1.75 µM (active); in assay [10] it was 10 µM (active). For the same compound, the Potency entry in assay [9] and in [13] was “inactive” each time. The result in [11] and in assay [12] was inactive.

As to `COC(=O)c1cc(Cl)ccc1OC`, the Potency entry in assay [5] is “inactive”.

Regarding `CCC(=O)O[C@H]1[C@H](O[C@@H]2[C@@H](C)[C@H](O[C@H]3C[C@@](C)(OC)[C@@H](O)[C@H](C)O3)[C@@H](C)C(=O)O[C@H](CC)[C@@](C)(O)[C@H](O)[C@@H](C)C(=O)[C@H](C)C[C@@]2(C)O)O[C@H](C)C[C@@H]1N(C)C`, the Potency is 34.1 µM (active) in the assay with Furin (Homo sapiens); 13.6 µM (active) in [6]; 19.2 µM (active) in assay [7]; 2.78 µM (active) in assay [8]; 355 µM (active) in assay [9]; 63.1 µM (active) in [10]. The outcome in [11] and in assay [12] was inactive. Moreover, the Potency entry in assay [14] and in assay [13] was “inactive” each time.

As to `Nc1nnnn1-c1ccccc1`, the Potency result in [5] was “inactive”.

For `CCN(CC)CCNC(=O)c1ccc(NS(C)(=O)=O)cc1`, the Potency result in [1], in [15] and in assay [4] was “inactive” each time. Further, the call in [16] was inactive.

Consider `Cc1nc(C2CCCCC2)c(-c2ccc(S(N)(=O)=O)c(F)c2)o1`, for which the Potency was 24.1 µM (active) with Furin (Homo sapiens), 24.1 µM (active) in assay [6] and 14.4 µM (active) in assay [5]. The call in assay [11] and in assay [12] was inactive.

On to `Cc1c(C)c2c(c(C)c1OC(=O)CCC(=O)OCCO)CC[C@@](C)(CCC[C@H](C)CCC[C@H](C)CCCC(C)C)O2`, for which, in [5], the Potency entry is “inactive”.

Turning to `CCCCC(CC)COC(=O)c1ccccc1C(=O)O` (configuration not stated), in [5], the Potency result is “inactive”.

On to `CCCCCCCCCCCC[N+](C)(C)Cc1ccccc1`, for which the Potency result in assay [5] was “inactive”.

In the case of `CCOC(=O)Cn1cccc1-c1nc(-c2ccc(OC)cc2)c(-c2ccc(OC)cc2)s1`, the figures for the Potency in [6], in [8] and in [10] were 24.1 µM (active), 11.1 µM (active) and 0.398 µM (active), respectively. The result in [17], in [3] and in assay [11] was inactive. Further, the Potency entry in assay [2], in assay [9] and in assay [13] was “inactive” each time.

Take `O=C(Nc1ccc(Cl)cc1)Nc1ccc(Cl)c(Cl)c1`: the Potency entry in [5] was “inactive”.

On to `CC(NCCC(c1ccccc1)c1ccccc1)c1ccccc1` (configuration not stated), for which, in [5], the Potency result is “inactive”.

`COc1cccc2c1[C@@H]1CN(CCCCn3c(=O)[nH]c4c(sc5ncc(-c6ccccc6)nc54)c3=O)C[C@@H]1CO2`: the Potency entry in [15] is “inactive”.
